# Laboratory results as given in PubChem BioAssay AID1345085 (National Center for Advancing Translational Sciences (NCATS), 2018).
# Results filed as inconclusive are left out. Unmarked numbers belong to inactive results. Activity calls are given as the source filed them. Calls come from the whole dose curve; as a rule, active = well fitted cell-killing curve with a large enough effect; inconclusive = small, poorly fitted or top-dose-only effect, or effect the other way; inactive = no such curve, though single readings can be large or run the other way. *1 amine or outer side, *2 acyl side, *3 side chain or, on linkers, in order; H or OH if unused. Where a SMILES comes first, the peptide text is derived from it. Bridges are numbered along the chain shown (N, C = ends). Roman numbers before positions name the chains, in order. [ ]: non-standard residue; d: D form. Actinocin(9to1) = Cc1c2oc3c(C)ccc(C(=O)[*:1])c3nc-2c(C(=O)[*:2])c(N)c1=O; NMeV = CN[C@H](C(=O)O)C(C)C; Sar = CNCC(=O)O
# System: PA-1
# Assay: Confirmatory qHTS for gynecologic anti-cancer compounds from libraries of approved drugs and bioactive compounds; note: nearly all actives have a fitted effect of over 55% in size
# Details: gynecologic cancer cell panel viability, ATPlite luminescence, 48 h; series mostly up to 57.6 µM; activity change, negative = viability loss: at the top concentration
# Procedure, shortened: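 ATP-based luminescent viability (ATPlite) after 48 h drug treatment at 37 °C, 5% CO2, across 57.5 uM–0.977 nM in 1:3 steps. Cells seeded at 1,000 per well 16 h beforehand; IC50 values computed, HEK 293T as selectivity control.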
# % is set by controls: 0 for no effect and ±100 for the full control effect; potency is the fitted concentration of half-maximal effect.
Structure (SMILES),Potency,"activity change, negative = viability loss"
"Cc1c2oc3c(C)ccc(C(=O)N[C@@H]4C(=O)N[C@H](C(C)C)C(=O)N5CCC[C@H]5C(=O)N(C)CC(=O)N(C)[C@@H](C(C)C)C(=O)O[C@@H]4C)c3nc-2c(C(=O)N[C@@H]2C(=O)N[C@H](C(C)C)C(=O)N3CCC[C@H]3C(=O)N(C)CC(=O)N(C)[C@@H](C(C)C)C(=O)O[C@@H]2C)c(N)c1=O (I: T[dV]P[Sar][NMeV] / II: T[dV]P[Sar][NMeV]; ester I:1-I:C, II:1-II:C; linker I:N-II:N via Actinocin(9to1))",96.8 nM (active),–
Cc1nc(N)sc1-c1ccnc(Nc2ccc(N3CCOCC3)cc2)n1,4320 nM (active),–
CN(C)C1CCN(C(=O)c2ccc(NC(=O)Nc3nc(N4CCOCC4)nc(N4CCOCC4)n3)cc2)CC1,1090 nM (active),–
Oc1cn2c(n1)Nc1ccc(Cl)c(Cl)c1C2,–,5.17% [at 19.5 µM]
CN1CCN(CCOc2cc(OC3CCOCC3)c3c(Nc4c(Cl)ccc5c4OCO5)ncnc3c2)CC1,19300 nM (active),–
CC(=O)O[C@H]1C(=O)[C@@]2(C)[C@H]([C@H](OC(=O)c3ccccc3)[C@]3(O)C[C@H](OC(=O)[C@H](O)[C@@H](NC(=O)c4ccccc4)c4ccccc4)C(C)=C1C3(C)C)[C@]1(OC(C)=O)CO[C@@H]1C[C@@H]2O,9.2 nM (active),–
COc1cc2c(c(OC)c1OC)-c1ccc(OC)c(=O)cc1[C@@H](NC(C)=O)CC2,126 nM (active),–
CN1C(=O)C(Cc2c[nH]c3ccccc23)NC1=S (centres undefined),–,11% [at 19.5 µM]
COc1cc(N2CCC(N3CCN(C)CC3)CC2)ccc1Nc1ncnc(Nc2ccccc2S(=O)(=O)C(C)C)n1,9680 nM (active),–
